Test results as given in PubChem BioAssay (NCI).
About 83,000 compounds went through this panel and 20% of them were active in at least one assay; those are over-represented in the sample as a whole.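 Single-concentration screen, 48 h exposure, 96-well plates. Endpoint: percent growth. Below 10 = active.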 Unmarked numbers belong to inactive results. Calls of active or inactive are those of the source.

Columns and labels:
Experiment in all cases: NCI-60 one-dose screen, 48 h (100 = growth as untreated, 0 = no growth, -100 = all killed)
HCT-15 colon = settings: 10 µM unless noted
HT29 colon = settings: 10 µM unless noted
SNB-75 CNS = settings: 10 µM unless noted
U251 CNS = settings: 10 µM unless noted
PC-3 prostate = settings: 10 µM unless noted
SK-MEL-5 melanoma = settings: 10 µM unless noted
UACC-62 melanoma = settings: 10 µM unless noted
LOX IMVI melanoma = settings: 10 µM
SK-MEL-28 melanoma = settings: 10 µM unless noted
SK-MEL-2 melanoma = settings: 10 µM unless noted
EKVX NSCLC = settings: 10 µM unless noted
UO-31 renal = settings: 10 µM unless noted
TK-10 renal = settings: 10 µM unless noted
ACHN renal = settings: 10 µM unless noted
CAKI-1 renal = settings: 10 µM unless noted
A498 renal = settings: 10 µM unless noted
CCRF-CEM leukemia = settings: 10 µM unless noted
MOLT-4 leukemia = settings: 10 µM unless noted
SN12C renal = settings: 10 µM unless noted

| SMILES | growth (HCT-15 colon) | growth (HT29 colon) | growth (SNB-75 CNS) | growth (U251 CNS) | growth (PC-3 prostate) | growth (SK-MEL-5 melanoma) | growth (UACC-62 melanoma) | growth (LOX IMVI melanoma) | growth (SK-MEL-28 melanoma) | growth (SK-MEL-2 melanoma) | growth (EKVX NSCLC) | growth (UO-31 renal) | growth (TK-10 renal) | growth (ACHN renal) | growth (CAKI-1 renal) | growth (A498 renal) | growth (CCRF-CEM leukemia) | growth (MOLT-4 leukemia) | growth (SN12C renal) |
| --- | --- | --- | --- | --- | --- | --- | --- | --- | --- | --- | --- | --- | --- | --- | --- | --- | --- | --- | --- |
| CC1(C)CC[C@]2(C(=O)Nc3ccccc3)CC[C@]3(C)C(=CCC4[C@@]5(C)C[C@@H](O)[C@H](O)[C@@](C)(CO)C5CC[C@]43C)C2C1 (stereo partly drawn) | 42.5% | 22.1% | 85.5% | 51.1% | 20.4% | 20.2% | 57.5% | 53.1% | 70.6% | 59.8% | 52.9% | 47.3% | 86.7% | 59.9% | 44.1% | 56.9% | 30.4% | 5.99% (active) |  |
| COc1ccc2c(c1)C(=N/N=C(\C)c1ccc(OC)c(S(N)(=O)=O)c1)C(=O)N2 | 98.2% | 96.3% | 66.3% | 74.4% | 83.3% | 91.5% | 77.5% |  | 94.1% | 92.6% | 90.3% | 95.1% | 102% | 101% | 79.5% | 99.5% | 74% | 94.5% |  |
| COc1ccc(N2N=C(c3ccc4c(c3)OCO4)CC2c2cccc(NC(=O)CCNS(=O)(=O)c3ccc(Cl)cc3)c2)cc1 (stereo not drawn) | 33% | 17.1% | 49.4% | 29.5% | 16.5% | 24.2% | 39.5% | 23.3% | 28.2% | 44.5% | 13.1% | 35.3% | 51.9% | 24.9% | 30.4% | -4.53% (active) | 18.7% | 10.3% |  |
| CC(=O)Oc1ccccc1C(=O)[Se]CC(=O)Nc1cccc(C(F)(F)F)c1 | -79.8% (active) | -38.7% (active) | -39.2% (active) | -48.3% (active) | 24.9% | -86.4% (active) | -56.7% (active) |  | -58.8% (active) | -21% (active) | -96.7% (active) | -85% (active) | -83.8% (active) | -34.8% (active) | -74.4% (active) | -61% (active) |  | 11.7% | -80.3% (active) |
| Cc1ccc(NC(=O)[C@]23CCC(C)(C)CC2C2=CCC4[C@@]5(C)C[C@@H](O)[C@H](O)[C@@](C)(CO)C5CC[C@@]4(C)[C@]2(C)CC3)cc1 (stereo partly drawn) | 11.7% | -50% (active) | 74.4% | 26.8% | 5.82% (active) | -83.2% (active) |  | -6.45% (active) |  | 34.1% | 24.4% | 25.4% | 48% | 23.7% | 29.2% | -1.05% (active) | -1.64% (active) | 0.258% (active) |  |
| CCCCCCCCOc1cccc(S(=O)(=O)Nc2ccc(C)cc2C(=O)O)c1 | 92.4% | 110% | 94.9% | 91.5% | 88.2% | 89.1% |  | 101% |  | 89.7% | 92.8% | 85.9% | 102% | 98.1% | 85.8% | 107% | 72.5% | 90.5% |  |
| CC(C)Sc1nc(NCCc2c[nH]c3ccccc23)c(C#N)c(-c2ccc(F)cc2)n1 | 5.84% (active) | -6.22% (active) | 73% | 20.7% | 15% | 24.1% | 58.8% | -17.3% (active) | 71.1% | 70.3% | 32.7% | 44.8% | 96.3% | 51.7% | 42.7% | 42.4% | 11.7% | 12% |  |
| CC(=O)OC[C@@]1(C)C2CC[C@]3(C)C(CC=C4C5CC(C)(C)CC[C@]5(C(=O)Nc5ccc(Br)cc5)CC[C@]43C)[C@@]2(C)C[C@@H](OC(C)=O)[C@@H]1OC(C)=O (stereo partly drawn) | 30.6% | 27% | 56.1% | 38.5% | 35.5% | 8.44% (active) | 44.1% | 12.2% |  | 42.2% | 32.8% | 37.2% | 45.7% | 39% | 42% | 64.3% |  | 38% |  |
| O=C(CSc1nc2ccccc2c(=O)[nH]1)NCCN1CCCCC1 | 97.5% | 108% | 79.1% | 98.7% | 91.2% | 100% |  | 98.3% | 98.7% | 92.5% | 93.7% | 78.6% | 94.9% | 103% | 82.4% | 105% | 98.5% | 103% | 96.4% |
| O=C(/C=C/c1ccc(-c2ccccc2)cc1)c1nc2ccccc2n1Cc1ccc(F)cc1 | 22.8% | 9.19% (active) | 49.2% | 32.5% | 47.6% | 47.9% | 38.2% |  | 28.4% | 56.6% | 34.4% | 47.6% | 55.8% | 41.3% | 49.5% | 110% | 11.9% | -12.8% (active) | 53.9% |
| CCCCSc1nc(NCCc2c[nH]c3ccccc23)c(C#N)c(-c2ccc(F)cc2)n1 | 28.8% | 25.4% | 74.2% | 45.6% | 28.5% | 37.6% | 61.4% |  | 81.4% | 72% | 40.9% | 56.3% | 107% | 71.9% | 48.2% | 103% | 36.5% |  |  |
| CC(=O)OC[C@@]1(C)C2CC[C@]3(C)C(CC=C4C5CC(C)(C)CC[C@]5(C(=O)Nc5ccc(C)cc5)CC[C@]43C)[C@@]2(C)C[C@@H](OC(C)=O)[C@@H]1OC(C)=O (stereo partly drawn) | 35.1% | 30.6% | 57% | 40.7% | 34.3% | 7.75% (active) | 48.2% |  | 77.1% | 39.4% | 32.4% | 40.9% | 53.2% | 38.9% | 45.8% | 67.1% | 32.8% | 34.4% |  |
| Cc1ccc(-n2c(-c3cc4ccccc4nc3Cl)noc2=O)cc1 | 39.1% | 110% | 40.1% | 83.7% | 75.5% | 66.1% | 56% | 85.1% | 97.1% | 80.9% | 47.5% | 72.4% | 122% | 93.6% | 49.8% | 137% | 84.6% | 76.5% |  |
| C=C1CCC2C3(C)COC(c4cc(F)cc(F)c4)OC3CCC2(C)C1CC(O)C1=CCOC1=O (stereo not drawn) | 7.8% (active) | 27.2% | 38.1% | 69.1% | 25.8% | 77.8% | 68.8% |  | 46.7% | 57.2% | 83.3% | 49.6% | 110% | 67.8% | 60.3% | 120% | 16.8% | 33.7% | 48.1% |
| Cc1cc2c(cc1Cl)C(=O)/C(=C/c1ccccc1)O2 | 13.3% | 38.6% | 52.5% | 8.18% (active) | 29.8% | -75.4% (active) | 29.3% |  | 49.9% | 41% | -7.97% (active) | -80.4% (active) | 56% | -83.1% (active) | -81.1% (active) | 115% |  | 0.549% (active) | -68.8% (active) |
| O=C1c2c(c3c4cc(F)ccc4oc3c3[nH]c4ccc(Br)cc4c23)C(=O)N1O | 48.1% | 68.6% | -13.7% (active) | 18.5% | 20.2% | 6.06% (active) | 18.6% |  | 43.6% | 5.56% (active) | 76.5% | 9.04% (active) | 137% | -33.8% (active) | 21.9% | 119% |  | 7.83% (active) | 19.2% |
| CCCCSc1nc(NCCc2c[nH]c3ccccc23)c(C#N)c(-c2ccc(OC)cc2)n1 | 24.9% | 25.1% | 65.4% | 55.2% | 23.2% | 46.2% | 71.2% | 37.7% | 75.8% | 76.6% | 40.1% | 59.3% | 102% | 66.6% | 53.6% | 103% | 27.8% | 26.3% |  |
